Laboratory results from PubChem BioAssay AID2813 (NMMLSC, 2010).
Where “and” joins values, the source holds several entries; their conditions need not be identical. Equal entries are not always repeated. Hit rate of the full screen: of about 1,300 compounds, about 20 (2%) were called active. The list is a sample of the results. Unmarked numbers belong to inactive results. Cut-off read from the data, not from the text of the source: active = inhibition above about 40%; inactive = the rest.

Target: Integrin alpha-4 (Homo sapiens) (UniProt P13612)
Sequence (P13612 whole entry, looked up): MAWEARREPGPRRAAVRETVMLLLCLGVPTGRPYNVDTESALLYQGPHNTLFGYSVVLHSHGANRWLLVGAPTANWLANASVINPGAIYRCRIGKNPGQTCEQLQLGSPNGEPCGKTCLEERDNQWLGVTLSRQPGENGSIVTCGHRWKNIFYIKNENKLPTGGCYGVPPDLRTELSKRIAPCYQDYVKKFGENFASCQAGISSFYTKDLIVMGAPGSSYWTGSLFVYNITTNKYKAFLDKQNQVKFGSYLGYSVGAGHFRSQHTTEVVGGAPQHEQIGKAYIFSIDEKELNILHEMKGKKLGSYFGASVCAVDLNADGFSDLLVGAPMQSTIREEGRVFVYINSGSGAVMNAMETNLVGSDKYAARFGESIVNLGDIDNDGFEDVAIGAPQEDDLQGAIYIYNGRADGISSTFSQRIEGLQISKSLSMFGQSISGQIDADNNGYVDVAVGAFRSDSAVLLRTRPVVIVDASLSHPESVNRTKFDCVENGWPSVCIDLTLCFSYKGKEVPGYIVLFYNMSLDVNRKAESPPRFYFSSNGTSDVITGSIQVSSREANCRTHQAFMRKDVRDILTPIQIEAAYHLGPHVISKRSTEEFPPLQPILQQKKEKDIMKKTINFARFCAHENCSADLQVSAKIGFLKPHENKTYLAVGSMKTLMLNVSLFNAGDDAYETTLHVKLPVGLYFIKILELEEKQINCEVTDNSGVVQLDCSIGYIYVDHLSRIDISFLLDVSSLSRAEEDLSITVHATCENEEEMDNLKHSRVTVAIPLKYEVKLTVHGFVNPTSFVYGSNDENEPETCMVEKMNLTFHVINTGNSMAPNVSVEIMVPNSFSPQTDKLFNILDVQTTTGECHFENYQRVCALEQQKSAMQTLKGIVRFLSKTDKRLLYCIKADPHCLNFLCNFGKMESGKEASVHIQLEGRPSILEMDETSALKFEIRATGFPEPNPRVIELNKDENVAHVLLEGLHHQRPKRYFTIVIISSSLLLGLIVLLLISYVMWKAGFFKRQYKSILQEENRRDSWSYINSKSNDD
Test: retest of VLA-4 allosteric modulators, confirmation, cell-based, cherry-picked plates, U937, HUTS-21 LIBS antibody (AID 2813);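 note: 0% = ligand without compound and 100% = no ligand background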
Settings: U937 cells, HUTS-21 LIBS mAb binding, flow cytometry; at 6.7 µM; hits give high values; LDV ligand present at threefold Kd

| SMILES | inhibition |
| --- | --- |
| COc1ccc(C(=O)N2CCC(C(=O)Nc3cccc(C)c3)CC2)cc1OC | -6.72% |
| Cc1ccc(NC(=O)OCc2cncs2)cc1 | 11.7% |
| CC1(C)SC2C(NC(=O)COc3ccccc3)C(=O)N2C1C(=O)O (stereo not given) | 4.42% |
| COC(=O)[C@]1(Cc2ccccc2)N[C@H](CN(C)S(=O)(=O)c2ccc(OC(F)(F)F)cc2)[C@@H]2C(=O)N(Cc3ccccc3)C(=O)[C@@H]21 | -5.51% |
| CSc1nc(-c2ccco2)nn1C(=O)CCc1ccccc1 | 9.03% |
| Cc1cccc(NS(=O)(=O)c2ccc(C)c(C(N)=O)c2)c1 | 0.43% |
| CC1(C(=O)NCCc2c[nH]c3ccccc23)C=CC2(CCCCC2)N1C(=O)c1ccccc1 (stereo not given) | 5.58% |
| CCCOc1ccc(N2C(=O)CC(N(CCc3ccc(S(N)(=O)=O)cc3)C(C)=O)C2=O)cc1 (stereo not given) | -1.15% |
| CC(=O)NC12CC3CC(C1)CC(C(=O)N1CCN(S(=O)(=O)c4cccs4)CC1)(C3)C2 | -0.75% |
| Cc1nn(CC(=O)Nc2ccc(C#N)cc2)c(C)c1[N+](=O)[O-] | -11.4% |
| Nc1ccc(Cl)c(S(=O)(=O)Nc2ccccc2Cl)c1 | -5.79% |
| O=C1Cc2cc(S(=O)(=O)Nc3cccc(F)c3)ccc2N1 | -8.24% |
| CC(OC(=O)c1c(F)cccc1F)C(=O)NCCC1=CCCCC1 (stereo not given) | 1.98% |
| O=C(Nc1cccc(S(=O)(=O)Nc2ccc(Cl)cc2)c1)c1ccc2c(c1)OCCO2 | -8.53% |
| Cc1cc(C)n(CC(O)CN(c2ccccc2)S(=O)(=O)c2ccc3ccccc3c2)n1 (stereo not given) | 11.9% |
| CC/C(O)=C1\C(=O)CC(C)(C)CC1=NCCc1nc2ccccc2[nH]1 | -5.52% |
| CC(=O)c1cccc(NC(=O)C2CCN(C(=O)c3ccccc3Cl)CC2)c1 | 5.38% |
| COC(=O)c1c(NC(=O)c2c(Cl)cnn2C)sc(C)c1C | -13.4% |
| CCn1c(SCC(=O)Nc2nc(C)cs2)nnc1C(C)NC(=O)c1ccccc1 (stereo not given) | 0.62% and 0% |
| Cc1ccc(S(=O)(=O)N2[C@@H](c3ccc(Br)cc3)C(C(=O)O)=C[C@H]2CC2CCCC2)cc1 | 4.02% |
| Cc1cc(C)cc(C(=O)NCC(=O)OCC(=O)N2CCCCC2)c1 | 13.7% |
| Cc1ccnc(NC(=O)c2ccco2)n1 | -3.54% |

| SMILES | inhibition |
| --- | --- |
| S=C(Nc1cccnc1)Nc1ccccn1 | -4.45% |
| COc1cccc(-c2cccc(NC(=O)C3CCN(C4CCC4)CC3)c2)c1 | 3.49% |
| COc1cccc(N2CCN(C3CC(=O)N(c4ccc(Cl)cc4)C3=O)CC2)c1 (stereo not given) | 3.08% |
| CCOC(=O)N1CCN(S(=O)(=O)c2ccc3c(c2)C(C)C(=O)N3)CC1 (stereo not given) | 0.62% |
| CCOC(=O)C1CCCN(S(=O)(=O)c2ccc3c(c2)C(C)(C)C(=O)N3C)C1 (stereo not given) | 0.62% |
| CC(=O)c1ccc(N2CCN(S(=O)(=O)c3ccc4c(c3)CC(=O)N4C)CC2)cc1 | -9.51% |
| O=C(CN1CCC(NC(=O)Nc2ccccc2)CC1)Nc1cccc([N+](=O)[O-])c1 | 1.64% |
| Cc1cnc(NC(=O)C2CCCC2)s1 | -4.15% |
| Cc1ccc(S(=O)(=O)N2[C@@H](c3cccc4ccccc34)C(C(=O)O)=C[C@H]2C(C)(C)C)cc1 | 1.98% |
| CCCN(CC1COc2ccccc2O1)C(=S)Nc1ccc(C)cc1 (stereo not given) | -14.3% |
| COCCNC(=O)Cn1cc2c(n1)CCCCC2 | 3.34% |
| CC(C)(C)NC(=O)NC(=O)COC(=O)Cn1c(C(F)(F)F)nc2ccccc21 | -13.5% |
| COc1ccccc1NC(=O)c1cc(Cl)nnc1Cl | 0% |
| COC(=O)N/N=C/c1c[n+]([O-])c2ccccc2[n+]1[O-] | 1.64% |
| COc1cccc(-c2sc3ccc(OC)cc3c2-c2ccc(OCCN3CCCCC3)cc2)c1 | 3.49% |
| CCc1ccc2c(c1)C1(NN=C(c3ccccc3)S1)C(=O)N2 (stereo not given) | 2.06% |
| Cc1cc(C(=O)OCC(=O)Nc2ccc(F)c(F)c2)c(C)o1 | 0% |
| CCNC(=S)NNC(=O)Cc1ccccc1 | -5.51% |
| CCOC(=O)C1(S(=O)(=O)c2ccccc2)CCN(Cc2ccccc2)CC1 | 1.76% |
| COCCOC(=O)C1=C(C)Nc2nc(C)nn2C1c1ccccc1 (stereo not given) | 3.82% |
| CCCOc1ccccc1C1CC(=O)Nc2cc3c(cc21)OCO3 (stereo not given) | 37.9% |
| Cc1cc(C(=O)OCC(=O)NCc2ccco2)c(C)n1-c1ccccc1 | 24.9% |

| SMILES | inhibition |
| --- | --- |
| CCc1nnc(NC(=O)[C@@H](NC(=O)c2cccc(C)c2)C(C)C)s1 | 3.73% |
| O=C(Nn1c(-c2ccccc2)nc2ccccc2c1=O)c1ccc([N+](=O)[O-])cc1 | -13.4% |
| CC(C)N(Cc1ccccc1)C(=S)Nc1ccc(OC(F)F)cc1 | -7.72% |
| Cc1cnc(NC(=O)CSc2nnc(C)s2)s1 | -0.75% |
| CCOc1ccc(N(CC(=O)Nc2ccccc2F)S(=O)(=O)c2c(C)[nH]c(=O)[nH]c2=O)cc1 | 5.58% |
| COc1ccccc1C1CC(=O)n2c(nc(-c3ccccc3)c2-c2ccccc2)S1 (stereo not given) | -0.36% |
| COc1ccc(-c2sc3ccccc3c2-c2ccc(OCCN3CCOCC3)cc2)cc1 | 7.43% |
| CCOC(=O)C1(S(=O)(=O)c2ccc(Cl)cc2)CCN(Cc2ccccc2)CC1 | 5.07% |
| CC(=O)c1ccc(NC(=O)Cn2c(=O)oc3ccccc32)cc1 | 2.42% |
| CCOC(=O)c1ccc(N2C(=O)CC(N3CC(C)OC(C)C3)C2=O)cc1 (stereo not given) | 5.58% and 0% |
| Cc1cc(C)cc(OCC(=O)NCc2cc(C)nc3ccccc23)c1 | -0.36% |
| NC(=O)Cn1c(=O)oc2ccccc21 | -9.51% |
| Cc1c(CN2CCC(CO)(CCOc3ccccc3)CC2)[nH]c2ccc(Cl)cc12 | 22.3% |
| CCC(C)(C)NC(=O)c1cc([N+](=O)[O-])ccc1N1CCCCC1 | -9.35% |
| O=C(CN1CCN(c2ncccn2)CC1)Nc1ccccc1C(F)(F)F | 4.55% |
| Cc1ccccc1OCCC(=O)OCC(=O)NC(C)c1ccccc1 (stereo not given) | 9.45% |
| CC(=O)N1CCc2cc(S(=O)(=O)Nc3ccccc3N3CCN(C)CC3)ccc21 | 1.98% |
| Cc1nn(Cc2ccc(Cl)c(Cl)c2)c(C)c1NC(=O)c1cc(C2CC2)on1 | -4.2% |
| COc1ccc2sc(-c3ccccc3OC)c(-c3ccc(OCCN4CCCC4)cc3)c2c1 | -4.83% |
| O=C(Cn1c(NCCO)nc2ccccc21)c1ccc(Cl)cc1Cl | 8.37% |
| Cc1ccc(/C=C/C(=O)OCC(=O)NCc2ccc(Cl)cc2)o1 | -0.23% |
